According to PubChem BioAssay (NCI):
This is part of a sample that, as a whole, favours compounds with a hit. Of some 79,000 tested, about 15% had one in any assay. Active and inactive are the calls of the source. Rule as the data show it: active = growth inhibition above about 70%; inactive = the rest.

Experiments:
[1] = NCI Yeast Anticancer Drug Screen. Data for the rad50 strain (AID 155);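 also: 0% = growth of vehicle-only cultures of the same strain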; settings: S. cerevisiae rad50 strain growth inhibition; at 50.0 µM; hits give high values
In short: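 Cells are treated with compound, grown, and their growth is then scored against vehicle-only cultures of the same repair-deficient yeast strain.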

[2] = NCI Yeast Anticancer Drug Screen. Data for the mec2-1 strain (AID 157); settings: S. cerevisiae mec2-1 strain, at 50.0 µM, hits give high values
In short: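 Test agents were screened against the mec2-1 yeast strain, with defined DNA repair or cell cycle alteration. Growth was scored as inhibition against vehicle-only controls.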

[3] = NCI Yeast Anticancer Drug Screen. Data for the sgs1 mgt1 strain (AID 161);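 also: 0% = growth of cultures given vehicle only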; settings: S. cerevisiae sgs1 mgt1 strain, at 50.0 µM, hits give high values
In short: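 Test agents were incubated with a DNA-repair-mutant yeast strain. Growth was then read and compared against vehicle-treated controls.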

[4] = NCI Yeast Anticancer Drug Screen. Data for the cln2 rad14 strain (AID 165);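 also: 0% = growth equal to vehicle treated cultures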; settings: S. cerevisiae cln2 rad14 strain, at 50.0 µM, hits give high values
In short: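 Growth of compound-exposed yeast (cln2 rad14 genotype) measured and expressed as inhibition relative to vehicle.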

[5] = NCI Yeast Anticancer Drug Screen. Data for the bub3 strain (AID 167); settings: S. cerevisiae bub3 mutant strain, at 50.0 µM, hits give high values
In short: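 Part of a panel of yeast mutants defective in DNA damage repair or cell cycle regulation. Each strain is grown with compound, and inhibition is calculated relative to solvent-treated cultures.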

[6] = NCI Yeast Anticancer Drug Screen. Data for the mlh1 rad18 strain (AID 175); settings: S. cerevisiae mlh1 rad18 strain growth inhibition; at 50.0 µM; hits give high values
In short: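 In this whole-cell yeast screen, a strain with altered DNA damage repair is challenged with compound, and its growth is measured against matched vehicle-treated controls.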

Measured: growth inhibition

COC(=O)[C@@H]1Cc2ccc(OC)c(c2)OCCC(=O)N1
inactive: [1] -37% | [2] 0% | [3] 21.7% | [4] -2.95% | [5] -13% | [6] -12.2%

CC(=O)Nc1cc(C(C)=O)ccc1C(C)=O
inactive: [1] -5.8% | [2] -6.2% | [3] 6% | [4] 2.35% | [5] -0.5% | [6] 12.7%

Cc1[nH]n(C2=NCCN2)c(=O)c1Cc1ccccc1
inactive: [1] 4.6% | [2] -6.95% | [3] -24.2% | [4] -26.3% | [5] -10.6% | [6] -61.6%

Cc1cc(C)c[n+](-c2nc3c([O-])n(C)c(=O)n(C)c-3n2)c1
inactive: [1] -5.35% | [2] 3.15% | [3] -17.8% | [4] -5.45% | [5] -8.25% | [6] -4.15%

Cc1ccc2ccc(=O)oc2c1
inactive: [1] 7.9% | [2] 1.05% | [3] 2.85% | [4] 7.45% | [5] 13.8% | [6] 6.85%

C[C@H](CCC(c1ccccc1)c1ccccc1)[C@H]1CC[C@H]2[C@@H]3CC[C@@H]4C[C@H](O)CC[C@]4(C)C3=CC[C@]12C
inactive: [1] 1.7% | [2] -15.3% | [3] 4.1% | [4] 24.8% | [5] -1.75% | [6] 9.45%

Cc1cccc2c1NC(=O)C2=O
inactive: [1] 21.6% | [2] 8.4% | [3] -2.8% | [4] 15.7% | [5] -0.65% | [6] 13.5%

C(/C=C\c1ccccc1)=Nc1ccccc1
inactive: [1] 8% | [2] -11.8% | [3] -4.55% | [4] 9.35% | [5] 0.2% | [6] 17.1%

O=C1ON(c2ccccc2)C(c2cccc(Cl)c2)N1c1ccccc1 (stereo not given)
inactive: [1] 14.1% | [2] -2.85% | [3] -3.95% | [4] 3.25% | [5] 9.25% | [6] -16.1%

CCOC(=O)c1cn(CC)c2cc3c(cc2c1=O)SCS3
inactive: [1] -37.3% | [2] -18.9% | [3] -16.6% | [4] 29.9% | [5] 19.4% | [6] 41%

CC1=NN(C(=O)c2ccccc2)C(=O)C1N=Nc1ccc([N+](=O)[O-])cc1 (stereo not given)
inactive: [1] -3.3% | [2] -5.5% | [3] -2.5% | [4] -10.8% | [5] 0% | [6] -3.35%

C=C1C(OC(C)=O)CC(OC(C)=O)C2(C)C(OC(C)=O)C(OC(C)=O)C3=C(C)C(OC(=O)/C=C/c4ccccc4)CC(C(OC(C)=O)C12)C3(C)C (stereo not given)
inactive: [1] 4.8% | [2] -12.1% | [3] 5.6% | [4] -4.75% | [5] 20.6% | [6] 15.6%

CCCCCCC(=O)OC[n+]1ccc2c(C)c3[nH]c4ccc(OC)cc4c3c(C)c2c1
active: [1] 87% | [2] 91.2% | [3] 89.8% | [4] 88.7% | [5] 86% | [6] 91.1%

O=C(O)c1cc(-c2c(Cl)cccc2Cl)nc2cc3ccccc3cc12
inactive: [1] 26% | [2] 15.8% | [3] 28.9% | [4] 21.4% | [5] 36.4% | [6] 26.4%

OCCNc1ncnc2nc[nH]c12
inactive: [1] -17.9% | [2] -3.5% | [3] -12.5% | [4] 65.5% | [5] -46.5% | [6] 2.5%

O=[N+]([O-])c1ccc(-c2nc3ccc(Cl)cc3[nH]2)cc1
inactive: [1] -16.1% | [2] 30.9% | [3] 25.2% | [4] 21.9% | [5] 9.55% | [6] 44.5%

Cc1cc(=O)[nH]c2[nH][nH]c(=O)c12
inactive: [1] -12.3% | [2] -28.6% | [3] -43.6% | [4] -7.35% | [5] 2.85% | [6] -8.8%

CN(C)C(=O)C1C2CCCC(CC2)C1C(=O)N(C)C (stereo not given)
inactive: [1] 13.7% | [2] 19.6% | [3] 21.2% | [4] 20.5% | [5] 18% | [6] 20.2%

COc1ccc2nc3cc(Cl)ccc3c(NCCCC3CCCN4CCCCC34)c2c1 (stereo not given)
inactive: [1] 50% | [2] 40.5% | [3] 2% | [4] 6.15% | [5] 11.7% | [6] 38.4%

CCCCCCCCCCCCCOCC(=O)OC
inactive: [1] -0.75% | [2] 20.8% | [3] -4.9% | [4] -29% | [5] 12.9% | [6] 1.6%
